Test results reported in PubChem BioAssay AID1233 (SRMLSC, 2008).
Potency and affinity values are given separately. Calls of active or inactive are those of the source.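 How the source made its calls: active means a dose-response curve fit returns a half-maximal inhibitory concentration, extrapolated values included; inactive means the fit returns no such concentration.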

Molecular target: HMG-CoA reductase [Enterococcus faecalis] (UniProt Q9FD70)
Experiment: class II HMG-CoA reductase inhibition potency – biochemical, Enterococcus faecalis, confirmation (AID 1233)
Settings: purified E. faecalis HMGR, NADPH absorbance 340 nm kinetics; series mostly up to 100 µM

Row | Compound | outcome
1 | COc1ccc(Nc2ccc(S(=O)(=O)N3CCCCC3)cc2[N+](=O)[O-])cc1 | inactive
2 | NS(=O)(=O)c1ccc(N2C(=O)C3C4CC(C(Br)C4Br)C3C2=O)cc1 (centres undefined) | inactive
3 | O=C(COC(=O)/C=C/c1cn(-c2ccccc2)nc1-c1cccnc1)Nc1ccc(Cl)cc1Cl | inactive
4 | CC(=O)C1=C(O)C(=O)N(C)C1c1ccccc1F (centres undefined) | inactive
5 | COc1ccc(C)cc1NC(=O)C(Sc1nnnn1C)c1ccccc1 (centres undefined) | inactive
6 | Cn1c(=O)c(C(=O)CSc2ccccc2)c(N)n(Cc2ccccc2)c1=O | inactive
7 | ON/C=N/C(=S)Nc1ncc(C(F)(F)F)cc1Cl | inactive
8 | CCN1C(=O)/C(=C\C=C\c2ccccc2[N+](=O)[O-])SC1=S | inactive
9 | CCC(=O)Nc1ccc2c(c1)nc(CN1CCCCC1)n2C | inactive
10 | Cc1csc(NC(=O)c2cnccn2)n1 | inactive
11 | CCOC(=O)Cc1csc(SCC(=O)c2c(N)n(CC(C)C)c(=O)n(C)c2=O)n1 | inactive
12 | COC(=O)CC1COc2ccccc2N1C(=O)c1ccc(Br)cc1 (centres undefined) | inactive
13 | O=C(O)CCC(=O)NNC(=O)c1ccc(Br)cc1 | inactive
14 | Cc1ccc(S(=O)(=O)N2CCN(C(=O)CSc3nnc(-c4ccco4)o3)CC2)cc1 | inactive
15 | COc1cc(C2CC(=O)N(CC(=O)NCC3CCCO3)c3ccccc3S2)cc(OC)c1OC (centres undefined) | inactive
16 | Cn1c(SCC(=O)N2CCCC2)nnc1-c1ccc(S(=O)(=O)N2CCCC2)cc1 | inactive
17 | CCc1cccc2c(C#N)cn(CCOc3ccccc3OC)c12 | inactive
18 | O=[N+]([O-])c1ccc(C(=Nc2cccc3ccccc23)N2CCOCC2)cc1 | inactive
19 | CC(=O)NC(Cc1cccc(F)c1)C(=O)NC1CCN(c2ncccc2[N+](=O)[O-])CC1 (centres undefined) | inactive
20 | O=C(Nc1ccc(N2CCOCC2)c(Cl)c1)c1ccc([N+](=O)[O-])o1 | inactive
21 | Cc1cccc(S(=O)(=O)Nc2ccc(-c3cn4ccccc4n3)cc2)c1 | inactive
22 | COC(=O)c1ccc(NC(=O)Nc2ccccc2F)cc1 | inactive
23 | O=C(CC(=O)NN=C1CCCCCC1)NCc1cccnc1 | inactive

Row | Compound | outcome
24 | CC(=O)N1CC2(C)CN(C(C)=O)CC(C)(C1)C2 | inactive
25 | Cc1ccc(C(=O)c2c(NC(=O)c3ccccc3)sc(C)c2C)cc1 | inactive
26 | O=C(NC(NC(=S)Nc1ccccc1C(=O)O)C(Cl)(Cl)Cl)c1ccccc1 (centres undefined) | inactive
27 | O=C(CN1CCN(c2ncc(C(F)(F)F)cc2Cl)CC1)NC(=O)NCc1ccccc1 | inactive
28 | Cc1ccccc1NC(=O)Cn1nnc(S(=O)(=O)c2ccc(C(C)(C)C)cc2)c1N | inactive
29 | C=CCOc1c(Br)cc(CNc2nccs2)cc1OC | inactive
30 | Cc1ccc(-n2c(SCC(=O)N(C)C3CCS(=O)(=O)C3)nc3ccccc3c2=O)cc1 (centres undefined) | inactive
31 | c1ccc(-c2ccnc3nc(N4CCN(c5ccccc5)CC4)nn23)cc1 | inactive
32 | c1ccc(-c2nnc(SCc3nnc(-c4cccs4)o3)o2)cc1 | inactive
33 | C/C(=N\Nc1ccc(C(=O)O)cc1)c1ccc(-n2ccnc2)cc1 | inactive
34 | O=C(COc1cccc(NC(=O)c2ccco2)c1)c1ccc(F)cc1 | inactive
35 | O=C(c1cccs1)N(c1ccc(F)cc1)C1C=CS(=O)(=O)C1 (centres undefined) | inactive
36 | CCc1c(C)nc2ncnn2c1NCCc1ccccc1 | inactive
37 | C=CCNC(=O)C(=O)NN=C1CCN(C)CC1 | inactive
38 | CCOc1cc(N2CCOCC2)c(OCC)cc1NC(=O)CC12CC3CC(CC(C3)C1)C2 | inactive
39 | O=C(c1cc([N+](=O)[O-])ccc1N1CCCCC1)N1CCc2ccccc21 | inactive
40 | CC1CN(Cc2cnc(Cl)s2)CC(C)O1 (centres undefined) | inactive
41 | Cc1ccc(N2CCN(C(=O)c3ccccc3NC(=O)/C=C\C(=O)O)CC2)cc1 | inactive
42 | Cc1ccc(/C=C/C(=O)O)cc1S(=O)(=O)NCCCO | inactive
43 | Cc1ccc(CC(CC(=O)O)C(=O)NC2CCCCC2)cc1 (centres undefined) | inactive
44 | COc1cc2c(cc1OC)C(C(=O)Nc1ccc3c(c1)OCCO3)C(c1cccnc1)N(C)C2=O (centres undefined) | inactive
45 | CN(C)c1ccc2c3c(ccc(N(C)C)c13)COC2 | inactive
46 | COC(=O)c1ccccc1NC(=O)CSc1nnc(CNS(=O)(=O)c2ccc(C)cc2)n1C | inactive

Row | Compound | outcome
47 | CCS(=O)(=O)CCn1c([N+](=O)[O-])cnc1C | inactive
48 | O=C(CCc1nnc(CCCc2ccccc2)o1)NCCc1ccccc1 | inactive
49 | CCn1c(SCC(=O)N/N=C/c2ccc(C)o2)nnc1-c1ccccc1 | inactive
50 | O=C(Nc1ccc(S(=O)(=O)Nc2ccccc2)cc1)C1COc2ccccc2O1 (centres undefined) | inactive
51 | COc1ccc(CN2CCN(CCC(C)C)C(CCO)C2)cc1Cn1cccn1 (centres undefined) | inactive
52 | CN(CCOC(=O)c1cccc(Br)c1)C(C)(C)C | inactive
53 | Cc1ccsc1/C=C1/NC(=O)N(Cc2ccc(F)cc2)C1=O | inactive
54 | CC(=O)Nc1ccc(C(=O)CSc2nnc(Cc3ccccc3)o2)cc1 | inactive
55 | CC1CCCN(C(=O)C2CCN(CC(C)c3ccccc3)CC2)C1 (centres undefined) | inactive
56 | COc1cc(NC(=O)c2cc3nc(-c4ccccc4)cc(-c4ccccc4)n3n2)cc(OC)c1OC | inactive
57 | COCc1cc(C)n(CC(=O)OC)c(=O)c1C#N | inactive
58 | COc1ccccc1C(=O)NNC(=O)c1ccc(NC(=O)c2ccccc2)cc1 | inactive
59 | Cc1ccccc1-c1oc(C)c(C)[n+]1[O-] | inactive
60 | CC(=O)NCCn1c(SCc2cc(=O)n3cc(Cl)ccc3n2)nc2ccccc2c1=O | inactive
61 | O=C(NC(=S)N(CC1CCC1)CC1CCCO1)c1cccc([N+](=O)[O-])c1 (centres undefined) | inactive
62 | CC1=CC(C)C(C(=O)O)C(C(=O)O)C1 (centres undefined) | inactive
63 | Cc1ccc(-c2cc(C(=O)NCc3ccc4c(c3)OCO4)[nH]n2)c(O)c1C | inactive
64 | Cc1ccc(NC(=O)c2ccc3nc[nH]c3c2)c(O)c1 | inactive
65 | Cc1cccc(C(=O)Nc2cc(=O)n(C)c(=O)n2C)c1 | inactive
66 | O=C(CCCn1ncn2c(cc3occc32)c1=O)N1CCc2ccccc2C1 | inactive
67 | COc1ccccc1Sc1ccccc1/C=N/NC(N)=O | inactive
68 | Cc1cc(=O)[nH]c(SCC(=O)C23CC4CC(CC(C4)C2)C3)c1C#N | inactive
69 | CN(c1ccc(C(=O)N2CCCCC2)cc1)S(=O)(=O)c1ccccc1 | inactive
